From PubChem BioAssay AID624300 (Southern Research Specialized Biocontainment Screening …, 2012)
In all, about 2,400 compounds went through this assay and about 360 (15%) were called active. The list is a sample of the results. Results with a measured potency or affinity are listed apart. Unmarked numbers belong to inactive results.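 How the source made its calls: active means viability falls under 70% at one or more tested concentrations, taken as toxicity; inactive means viability stays over 70% at every dose.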

experiment: viability loss in HeLa cells – cytotoxicity control for MgcRacGAP inhibitor project, dose response (AID 624300); details: CellTiter-Glo luminescence, 24 h; series mostly up to 100 µM; viability: at the top concentration;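 further: 100% = median of untreated control wells on the same plate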

Compound | viability
Cc1c(N(C)C)nc2ccccc2c1N | 105%
O=C(O)CC1SC(=Nc2ccc(O)cc2)NC1=O (configuration not stated) | 99%
COc1cc(/C=N/NC2=NCCCCC2)ccc1O | 106%
S=c1[nH]nc(Nc2ccccc2Cl)s1 | 93.5%
O=C1NC(=NCc2ccccc2)S/C1=C/c1ccc(O)cc1 | 100%
COc1cc(/C=C2\SC(=Nc3ccc(Cl)c(C(=O)O)c3)NC2=O)c(Br)c(Br)c1O | 104%
O=C1NC(=S)S/C1=C\C=C\c1ccc([N+](=O)[O-])o1 | 80.3%
Cc1cc(/C=C2\SC(=S)NC2=O)c(C)[nH]1 | 89.5%
CCOC(=O)C1CCN(Cc2cccc(Oc3ccccc3)c2)CC1 | 94.7%
COc1cc(/C=N/NC(=O)c2cn(-c3cccc(C)n3)cn2)ccc1O | 102%
COc1cc([C@H]2OC[C@H]3[C@@H]2CO[C@H]3c2ccc(O)c(OC)c2)ccc1O | 91.9%
O=C(CN1CCN(c2ccc(O)cc2)CC1)N(C1CC1)C1CCS(=O)(=O)C1 (configuration not stated) | 104%
N#C/C(=C/c1ccc(O)c(O)c1)C(=O)NCc1ccc(Cl)cc1 | 80.4%
COc1ccc(CNCC(=O)Nc2cc(OC)cc(OC)c2)cc1 | 98%
C=CCc1ccc(OCCOCCNCCCC)c(OC)c1 | 97.1%
COc1ccc(NC2CCCN(C(=O)c3ccc4[nH]c(C)c(C)c4c3)C2)cc1 (configuration not stated) | 99%
Cc1ccc(NC(=O)CCC(=O)N/N=C/c2ccc(O)cc2O)cc1 | 108%
Cc1ccc(O)c(N=Cc2cc(Cc3ccccc3)cc([N+](=O)[O-])c2O)c1 | 96.8%
Cc1ccc(O)c(N=Cc2sc3ccccc3c2Cl)c1 | 91.1%
C=CCc1cccc(C=Nc2cc(Br)ccc2O)c1O | 86.5%
Cc1cccc(C=Nc2ccc3c4c(cccc24)CC3)c1O | 106%
O=C(CN1CCN(c2ccccn2)CC1)Nc1ccc(F)cc1 | 89.7%
CCOc1cc(C=NNC(=O)c2cccc(S(=O)(=O)N3CCCC3)c2)ccc1O | 91.9%
COCCCNC(=O)/C(C#N)=C/c1c(N2CCN(c3ccc(OC)cc3)CC2)nc2c(C)cccn2c1=O | 89.9%

Compound | viability
O=C(c1ccco1)N1CCN(Cc2cccc([N+](=O)[O-])c2)CC1 | 106%
COc1cc(OC)c(OC)cc1/C=N/N(C)c1ccccc1 | 109%
COc1cc(/C=N/N(C)c2ccccc2)ccc1O | 83%
COc1ccc(Cn2c(O)c(/C=N/NC(=O)c3cccnc3)c3ccccc3c2=O)cc1 | 111%
CCOC(=O)c1[nH]c2ccccc2c1NC(=S)Nc1ccccc1C | 106%
CCN(CC)S(=O)(=O)c1ccc(C)c(NC(=O)CN2CCN(C)CC2)c1 | 100%
Oc1ccc(/C=N/Nc2nc(N3CCCC3)nc(N3CCCC3)n2)cc1O | 102%
Oc1ccc(/C=N/Nc2cc(N3CCOCC3)nc(N3CCOCC3)n2)cc1 | 92.5%
Oc1ccc(/C=N/Nc2cccc(Cl)n2)c(O)c1 | 91.5%
Cc1nc(Cl)cc(N/N=C/c2ccc(O)cc2O)n1 | 100%
CCOc1cc(/C=N/n2cnnc2)ccc1O | 99.9%
CC1CCC/C(=C\Nc2ccc(O)cc2)C1=O (configuration not stated) | 106%
CCOCCCNC(=O)CN1CCN(c2ccc(F)cc2)CC1 | 96.4%
CC(C)=C(NC(=O)c1ccccc1)C(=O)N/N=C/c1ccc(O)cc1 | 104%
O=C(NN=Cc1ccc(O)cc1)c1ccccc1NS(=O)(=O)c1cccs1 | 93.7%
C=CCc1cc(Cl)ccc1OCCNCCN1CCOCC1 | 101%
CCCS(=O)(=O)N1CCN(C2Cc3ccccc3C2)CC1 | 106%
C=CCOC(=O)c1cc(-c2ccc(/C=C3\C(=O)NC(=O)C(C#N)=C3C)o2)ccc1Cl | 85.3%
CCN1CCN(CC(=O)Nc2cc(C(F)(F)F)ccc2OCCOC)CC1 | 99.1%
COCCNC(=O)Cn1cc(/C=N/NC(=O)c2ccc(Oc3ccc(O)cc3)cc2)c2ccccc21 | 104%
CCOc1cc(-c2nc3ccccc3s2)ccc1O | 87.2%
CCOc1cc(/C=N/n2c(C)nnc2C)ccc1O | 101%
NCC[C@H](O)C(=O)N[C@@H]1C[C@H](N)[C@@H](O[C@H]2O[C@H](CN)[C@@H](O)[C@H](O)[C@H]2O)[C@H](O)[C@H]1O[C@H]1O[C@H](CO)[C@@H](O)[C@H](N)[C@H]1O | 104%
CSCc1ccc(C(=O)N2CCCC(Nc3ccc4c(c3)OCCO4)C2)o1 (configuration not stated) | 100%

Compound | viability
Cc1ccccc1N1C(S)=C(C#N)C(=O)NC12CCCCC2 | 103%
C/C(=N\Nc1cccc2cccnc12)c1ccc[nH]1 | 96.6%
COc1ccc(CN2CCN(Cc3ccco3)CC2)cc1OC | 93.6%
O=C1C(=Cc2ccco2)CCC1=Cc1ccco1 | 99.7%
CCN(CC)c1ccc(NC(=O)CCN2C(=O)c3ccccc3S2(=O)=O)c(C)c1 | 105%
Nc1cc(C(F)(F)F)ccc1N1CCOCC1 | 96.6%
CCc1ccccc1NC(=S)NCC1CCN(c2ccc(OC)cc2)C1 (configuration not stated) | 95%
Nc1ccc2nc(Cc3ccccc3)[nH]c2c1 | 115%
Nc1ccc2c(c1)[nH]c(=O)c1cc(N)ccc12 | 93.6%
CCN(CC)S(=O)(=O)c1ccc(N/N=C/c2ccc(O)cc2)nc1 | 95.9%
O=C(c1ccc(Cl)c(S(=O)(=O)N2CCCCCC2)c1)N1CCN(c2ccc(O)cc2)CC1 | 87%
CSc1nc(C)c2c(n1)N(c1ccc(O)cc1)CC2 | 103%
CCN1CCN(c2ccc(N=Cc3ccccc3O)cc2)CC1 | 101%
CC(=O)c1c(C)c(C)c2n1CCn1c(C)ccc1-2 | 96.3%
CN1C(=O)/C(=C/c2ccc(C(=O)Nc3ccc(O)cc3C(=O)O)cc2)SC1=S | 103%
CCN=C1S/C(=C\c2ccc(O)c(OCC)c2)C(=O)N1CC | 101%
Cc1ccc(NCCCCO)cc1C | 95.5%
O=c1cc(-c2ccc(O)c(O)c2)oc2cc(O)c([C@@H]3O[C@H](CO)[C@@H](O)[C@H](O)[C@H]3O)c(O)c12 | 84.2%
C/C(=N\NC(=O)c1cccc(N/N=C(\C)c2cc(O)ccc2O)c1)c1cc(O)ccc1O | 86%
CC(=O)C1=C(O)C(=O)N(c2ccc(O)cc2)C1c1ccccc1[N+](=O)[O-] (configuration not stated) | 93%
Cn1c(=O)[nH]c(NCCc2ccc(O)cc2)c([N+](=O)[O-])c1=O | 106%
COc1cc(/C=N/NC(=O)c2cc[n+]([O-])cc2)ccc1O | 102%
O=C1C=CC(=O)N1c1ccccc1N1C(=O)C=CC1=O | 114%
CCS(=O)(=O)c1ccc2oc(=O)c(/C=C(\O)c3ccc(Cl)cc3)nc2c1 | 99.4%

Compound | viability
CN(C)CCCC1Sc2ccccc2Sc2ccccc21 (configuration not stated) | 113%
Nc1cc([N+](=O)[O-])ccc1Nc1ccc(O)cc1 | 91.9%
Cc1ccc(-n2c(=S)[nH]c3sc4c(c3c2=O)CCC4)cc1 | 80.5%
COc1cc(/C(C)=N\NC(=O)CSc2nc3ccccc3n2C)ccc1O | 102%
CCN1CCN(CC(=O)Nc2nc3ccc(OC)cc3s2)CC1 | 88.7%
CCC(=O)N1CCc2cc(S(=O)(=O)CCC(=O)NCc3ccc(C)cc3)ccc21 | 97.8%
CCOc1ccc(CN2CCN(Cc3c[nH]c4ccccc34)CC2)cc1 | 93.4%
O=C(CCc1c[nH]c2ccccc12)NCCc1ccc(O)cc1 | 101%
Nc1nc2cc(S(=O)(=O)NC3=NCCCCC3)ccc2s1 | 99.8%
Nc1nc(N)c2[nH]c(=S)[nH]c2n1 | 90.9%
CN(CC(=O)NCc1ccncc1)S(=O)(=O)c1ccc(Cl)cc1 | 96.8%
COC(=O)c1[nH]c2ccc(C)cc2c1NC(=O)Oc1ccccc1 | 92.6%
Nc1ccc(OCCc2ccccc2)cc1 | 108%
O=[N+]([O-])c1ccccc1OCCNCc1ccccc1 | 96.5%
CC(C)[C@H](N[C@@H](C)c1ccccc1)c1c(O)ccc2ccccc12 | 97.3%
COc1cccc(OC)c1OCCNC(C)(C)C | 100%
CCn1c(-c2ccccc2)csc1=Nc1ccc(O)cc1 | 98.7%
O=c1[nH][nH]cc1C=Nc1cc(Cl)ccc1O | 95.4%
CN(C)/C=C1\NC(=S)N(c2ccccc2)C1=O | 99.2%
CCc1ccc(NC(=O)CNCc2ccc(OC)c(OC)c2)cc1 | 105%
CCOc1ccccc1/C=c1\sc2ncnn2c1=O | 91.7%
Cn1c(=O)[nH]c(N)c(Br)c1=O | 105%
O=C(COc1ccccc1)NCC(=O)N/N=C/c1ccc(O)cc1O | 103%
O=Nc1ccc(NOC(=O)c2ccccc2)cc1 | 99.9%

Compound | viability
Nc1ccc2c(c1)Nc1ccccc1CC2 | 97.6%
CCN1CCN(CCOc2ccccc2OCc2ccccc2)CC1 | 97.9%
Oc1ccc(/C=N/Nc2ncnc3nc[nH]c23)cc1 | 99.2%
Oc1ccc(/C=N/Nc2ncc(Cl)cc2Cl)cc1 | 107%
COc1cc(/C=N/Nc2nc(N3CCCC3)nc(N3CCCC3)n2)ccc1O | 89.4%
COc1cc(/C=N/NC(=O)C(C)n2nnc3ccccc32)ccc1O (configuration not stated) | 107%
COc1cc(/C=N/Nc2nc(C)cc(C)n2)ccc1O | 104%
COc1cc(/C=N/Nc2ccc(C(=O)O)cc2)ccc1O | 92.5%
O=C(O)C1CCCCC1C(=O)Nc1ccc(S(=O)(=O)N2CCOCC2)cc1 (configuration not stated) | 107%
Cc1ccn2c(=S)[nH]nc2c1 | 106%
Oc1cc(Br)ccc1C=Nc1ccc(N2CCCCC2)cc1 | 95.8%
COc1ccccc1CNCC(=O)Nc1ccc(N(C)C)cc1 | 100%
O=C(N/N=C/c1ccc(O)cc1)Nc1cccc2nsnc12 | 84.8%
Cc1csc(=O)n1CC(=O)OC(C)C(=O)Nc1ccc(N(C)C)cc1 (configuration not stated) | 106%
CCN(Cc1ccccc1)c1ccc(/C=N/N2CCOCC2)cc1 | 101%
C=CCn1c(SCC(=O)Nc2ccc(O)cc2)nc2sc(CC)cc2c1=O | 92.4%
Brc1ccccc1OCCCCCN1CCOCC1 | 95%
C=CCNC(=O)CN1CCN(C(c2ccccc2)c2ccccc2)CC1 | 96.1%
COc1ccc(NC2CCCN(C(=O)c3ccc(C(C)=O)s3)C2)cc1 (configuration not stated) | 108%
CN=c1scc(C)n1/N=C/c1ccc(O)cc1 | 104%
Cc1cc(Br)cc(C=Nc2ccc(N3CCOCC3)cc2)c1O | 108%
